Rows were chosen to be rich in hits. Some 11% of all compounds tested hit in one or more screens of this group.
AMA1 RON2 block – AMA1-RON2 (P. falciparum) interaction inhibition | Potency, µM (doses to about 58.2 µM), inactives show at the top dose activity change, negative = inhibition, usual class: inhibitors | actives 0.2% (n = 360,000) | AlphaScreen AMA1-biotinylated RON2 peptide binding;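 further: 0% = vehicle wells and -100% = peptide control; nearly all actives have a fitted effect of over 45% in size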
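AMA1 (3D7) with his tag at 25 nM final met compounds first, then biotinylated RON2 peptide at 25 nM; detection used donor plus acceptor beads, 10 µg/mL apiece, read by AlphaScreen after 30 min at room temperature.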
Pf growth 48h – inhibits P. falciparum growth in the first generation, 48 h; P. falciparum luciferase growth in erythrocytes, 48 h; Potency, µM (titrated, usually from 28.7 µM), without a hit: at the highest dose activity change, negative = inhibition, usual class: inhibitors; actives 5.9% (n = 310,000)
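Compounds are pin-transferred into medium, infected erythrocytes (2% hematocrit, 0.1% parasitemia final) are added, and plates sit one parasite generation at 37 C in 5% CO2. Detection reagent is then added and luminescence measured.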
Pf growth 96h – P. falciparum growth inhibition at 96 hours | P. falciparum luciferase reporter growth, 96 h | Potency, µM (titrated, usually from 28.7 µM), for inactives: top-dose activity change, negative = inhibition, actives largely listed as inhibitors | actives 6.9% (n = 320,000)
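Delayed-death screen, second-generation endpoint: infected erythrocytes, 2% hematocrit, 0.05% parasitemia final; 96 hours at 37 C, 5% CO2; luciferase detection reagent; luminescence decrease equals reduced growth.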
HCV inh – blocks hepatitis C virus | actives 3.4% (n = 340,000) | Huh7.5.1 HCVcc-Cre infection, luciferase reporter, 44 h | Potency, µM (highest dose often 41.8 µM), inactives show at the top dose activity change, negative = inhibition, most hits filed as inhibitors
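Seed cells (1,000/well) for 4 h; treat with compound and infect with HCVcc-Cre, moi about 0.5. Incubate 44 h, then detect luciferase activity.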
Active calls of the source: *; i = inactive; ? = inconclusive; / = no result given; [ ] = dose if it differs, or a comment. The call rests on the fitted dose curve; in most records, active means well fitted curve in the direction sought with a large enough effect; inconclusive means small, poorly fitted or top-dose-only effect, or another doubt; inactive means no such curve, though single readings can be large; an effect the other way counts as inactive or inconclusive. Unless noted, on the % scale 0 is the no-effect control and ±100 the full control effect; potency means the concentration at half of the fitted maximal effect.

SMILES	AMA1 RON2 block	Pf growth 48h	Pf growth 96h	HCV inh
COc1ccc(CCNC(=O)C2CCC(=O)N2Cc2ccccc2Cl)cc1OC (stereo not given)	-9%	0%	22%	2%
CCOCc1cn(CC(=O)c2ccc(Cl)cc2)c(C)nc1=N	3%	4.1µM*	/	-5%
Cc1cccc(N(Cc2cc3ccc(C)cc3[nH]c2=O)S(=O)(=O)c2ccccc2)c1	0%	?	?	?
CCN1CCN(c2ccc(N3CCN(S(=O)(=O)c4cc([N+](=O)[O-])ccc4C)CC3)nn2)CC1	-3%	10µM*	?	-20%
CC(C)(C)n1nnnc1CN1CCN(C(c2ccccc2)c2ccccc2)CC1	?	5.2µM*	-13%	?
CCN(C(=O)CSc1nnc(NCc2ccccc2)s1)C1CCS(=O)(=O)C1 (stereo not given)	4%	15%	?	8%
CCNS(=O)(=O)c1ccc(CCC(=O)Nc2ccc3c(c2)OCCO3)cc1	0%	9.3µM*	?	6%
Cc1ccc(-c2ccc(/C=N\NC(=O)C3C(=O)NCC3c3ccccc3)o2)cc1Cl (stereo not given)	29%	/	?	8.9µM*
O=c1cc(N2CCCCC2)c(-c2ccccc2)nn1Cc1ccc(F)cc1	-4%	?	13µM*	?
Cc1cc(O)c(NC(=O)c2cc([N+](=O)[O-])ccc2Cl)cc1C	-5%	?	28%	-6%
COc1ccc(NC(=O)c2ccc(-c3ccccc3)cc2)cc1S(=O)(=O)N1CCOCC1	-8%	0%	-25%	?
COc1ccc(CS(=O)(=O)c2nc(C)cc(C)c2S(C)(=O)=O)cc1	9%	i	39%	-12%
COc1ccc(N2CCN(C(=O)CSc3nnc4c(C)cc5c(C)cc(C)cc5n34)CC2)cc1	-22%	2.9µM*	-4%	?
CN(C)c1nc(Cl)nc(N(C#N)CCOc2ccccc2)n1	5%	?	141%	?
O=C(Nc1cccnc1Cl)c1cc([N+](=O)[O-])ccc1Cl	14%	-23%	?	-16%
C[C@@]12C(=O)Nc3ccc(Br)cc3C(=O)N1[C@H]1c3cc(Cl)ccc3OC[C@@H]1[C@@H]2c1ccccc1	-10%	3.7µM*	3.3µM*	?
O=C(NCC1CCCO1)C1C2C=CC3(CN(Cc4cccs4)C(=O)C13)O2 (stereo not given)	0%	7%	4.7µM*	15%
CC(CNC(=O)c1cccs1)c1ccc([N+](=O)[O-])cc1 (stereo not given)	1%	?	?	-2%
NC(=NCCc1ccccc1)c1cccc([N+](=O)[O-])c1	2%	?	0%	12%
COc1ccc(S(=O)(=O)Nc2c(C)cc(C)cc2C)c2cccnc12	12%	23%	-19%	14%
COC(=O)CCC(=O)Nc1cccc([N+](=O)[O-])c1	-4%	14%	12µM*	-3%
COCC(=O)Oc1c(Sc2ccccc2[N+](=O)[O-])c(C)nn1C(C)(C)C	2%	?	?	9%
CN(c1ccccc1C(=O)O)S(=O)(=O)c1ccc2c3c(cccc13)C(=O)N2	8%	8%	12µM*	-1%
COc1ccc(C2CC3(CC(C)(C)NC(=O)N3)Oc3cc(O)ccc32)cc1 (stereo not given)	-13%	?	/	-12%
Nc1nc2n(n1)C(=O)CC(c1ccccc1)N2 (stereo not given)	12%	16%	9.3µM*	-4%
SMILES	AMA1 RON2 block	Pf growth 48h	Pf growth 96h	HCV inh
CC1CCCN(Cc2c(O)ccc3c(=O)c(-c4ccc(Cl)cc4)coc23)C1 (stereo not given)	3%	1µM*	-10%	-11%
COc1ccc(CNC(=S)Nc2ccccc2)cc1Cl	25%	/	?	?
COC(=O)C1=C(c2cccc(OCc3ccccc3)c2)C[C@@H]2CC[C@H]1N2C(=O)NCc1cc(C)oc1C(F)(F)F	-10%	4.7µM*	?	?
CCn1c(=S)ccc2ccc(OC)cc21	-14%	12%	30%	?
O=C(O)CSc1cc(C(=O)c2cc(F)ccc2O)cn2c(=O)c3c(-c4ccccc4)csc3nc12	9%	8.3µM*	?	-20%
Oc1ccc(Br)cc1/C=N/N1CCCCC1	-4%	95%	148%	21%
Cc1ccc(OCC(=O)N2N=C(c3ccncc3)CC2(O)C(F)(F)F)cc1C (stereo not given)	22%	?	-7%	-6%
O=C(NCc1cccc(C(F)(F)F)c1)C1CC(c2c(Cl)cccc2Cl)=NO1 (stereo not given)	11%	3%	5%	?
CCOC(=O)[C@]12CCC=C1N(Cc1ccco1)C(=O)[C@H](CC(=O)NCCC(C)C)C2	16%	/	/	/
COc1ccc(S(=O)(=O)/N=C2\C=C(Nc3ccc(O)cc3)C(=O)c3ccccc32)cc1	18µM*	0.93µM*	18%	5.6µM*
CCOC(=O)/C=C/C(=O)Nc1ccc(S(=O)(=O)N2CCCCCC2)cc1	9%	-9%	12µM*	-20%
COc1ccc(OCC(=O)Nc2ccc(S(=O)(=O)Nc3cc(C)on3)cc2)cc1	6%	-4%	1%	9%
CC(=O)Nc1cccc(C(=O)N/N=C/c2c[nH]c3ccccc23)c1	12%	25%	2.3µM*	19%
Cc1ccccc1CN1CCNCC1	1%	14%	7%	16%
CC[N+](CC)(CC)CC(=O)Nc1ccc(SC(F)F)cc1	1%	-8%	15%	7%
O=C(O)c1[nH]c(=O)[nH]c(=O)c1F	55%	0.012µM*	0.0033µM*	?
COc1ccc(COCC(O)CN(Cc2ccco2)Cc2ccccc2O)cc1 (stereo not given)	-5%	8.3µM*	4.7µM*	15%
COc1ccc(N(CC(=O)NCc2ccco2)S(=O)(=O)c2ccccc2)cc1	-13%	-11%	6.6µM*	2%
CC(C)(C)c1ccc(CN2CCN([C@H](c3ccccc3)c3ccc(Cl)cc3)CC2)cc1	/	17µM*	7.6µM*	/
COc1cc([C@@H]2CC=C(C(=O)O)[C@H](c3cccc(Cl)c3)N2S(=O)(=O)c2ccc(C)cc2)cc(OC)c1OC	-1%	?	13µM*	13%
O=C(O)CCCCCCCCCCCc1ccccc1	21%	27%	32%	-72%
Cn1c(Cn2c(=O)sc3ccccc32)nnc1SCC(=O)Nc1ccc(Cl)cc1	3%	2%	10µM*	6%

Assay outcomes: PubChem BioAssay, National Center for Advancing Translational Sciences (NCATS)
